{"source": "PubChem BioAssay AID463173", "about": "(ICCB-Longwood Screening Facility, Harvard Medical School, 2010)", "note": "About 4,300 (8.3%) of roughly 52,000 compounds were called active. No stated cut-off is given here; in the data, active means survival mostly below about 52% (no sharp cut-off); inactive means mostly above about 56%. The entries come from a sample that favours actives as a whole."}
{"test_system": "DeltatarO mutant", "test": "S. aureus survival, RN4220 and DeltatarO strains – OD600, teichoic acid synthesis inhibitors, primary screen (AID 463173)", "conditions": "S. aureus RN4220 wild type/DeltatarO growth, OD600, 18 h, stronger effect = lower value, screened at 18.75 µg/mL (by protocol)"}
{"smiles": "Cc1ccc(NC(=O)C2CCC(CNS(=O)(=O)c3ccc4c(c3)C(C)(C)C(=O)N4C)CC2)cc1", "note": "(configuration not stated)", "survival": "67% (active)"}
{"smiles": "Cc1ccc(S(=O)(=O)Nc2cc3c(cc2C)n(C)c(=O)c(=O)n3C)cc1", "survival": "-2% (active)"}
{"smiles": "Cc1ccccc1NC(=O)c1c(NC(=O)c2ccco2)sc2c1CCC(C(C)(C)C)C2", "note": "(configuration not stated)", "survival": "74% (inactive)"}
{"smiles": "Cc1ccc(CNC(=O)c2cc3c(=O)n(Cc4ccco4)ccc3nc2C)cc1", "survival": "87% (inactive)"}
{"smiles": "O=C(Cc1ccccc1)N(Cc1cccnc1)c1nc2ccc(F)cc2s1", "survival": "86% (inactive)"}
{"smiles": "Cc1ccc(NC(=O)C2CC=CCC2C(=O)N2CCCCC2)cc1", "note": "(configuration not stated)", "survival": "69% (inactive)"}
{"smiles": "O=C(Oc1cccc2cccnc12)c1ccccc1", "survival": "2% (active)"}
{"smiles": "CCn1cc(C(=O)NCCc2ccc(Cl)cc2)c(=O)c2cc(S(=O)(=O)N(C)C3CCCCC3)ccc21", "survival": "84% (inactive)"}
{"smiles": "COc1cc(NC(=O)N2CCC(CN3CCCC3)CC2)cc(OC)c1OC", "survival": "79% (inactive)"}
{"smiles": "COc1ccc(C2CC(=O)Nc3c2c(C)nn3-c2nncc(-c3ccc(C)cc3)n2)c(OC)c1OC", "note": "(configuration not stated)", "survival": "83% (inactive)"}
{"smiles": "Cc1cc(=O)n(CC(=O)Nc2ccc(Cl)c(Cl)c2)c(-n2nc(C)cc2C)n1", "survival": "117% (inactive)"}
{"smiles": "CCOc1ccccc1C(=O)N1CC(=O)Nc2ccc(Cl)cc2C1c1ccccc1", "note": "(configuration not stated)", "survival": "73% (inactive)"}
{"smiles": "Cc1ccc(NC(=O)N(Cc2c[nH]c3ccccc23)C2CCCCCC2)cc1C", "survival": "56% (inactive)"}
{"smiles": "Cc1ccccc1NC(=O)Cn1c(=O)n(Cc2ccc3c(c2)OCO3)c(=O)c2ccccc21", "survival": "97% (inactive)"}
{"smiles": "COC(=O)c1ccc(NC(=O)CSc2nc(=O)[nH]c3c2CCCC3)cc1", "survival": "75% (inactive)"}
{"smiles": "CC(=O)NCCNC(=O)CCCc1nnc2n(CCC(C)C)c(=O)c3sccc3n12", "survival": "90% (inactive)"}
{"smiles": "O=C(CC1Nc2ccccc2NC1=O)Nc1cccc2ccccc12", "note": "(configuration not stated)", "survival": "93% (inactive)"}
{"smiles": "CCc1nn(C(C)C(=O)N2CCN(c3ccccc3)CC2)c(=O)c2cc3occc3n12", "note": "(configuration not stated)", "survival": "82% (inactive)"}
{"smiles": "COc1ccccc1CNc1ncnc2c1nc1n2CCCC1", "survival": "80% (inactive)"}
{"smiles": "CCc1nc2ccc(C(=O)NCc3ccc(N(C)C)cc3)cc2nc1CC", "survival": "99% (inactive)"}
{"smiles": "COc1ccc(NC(=O)Nc2nnc(N3CCCCCC3)s2)cc1", "survival": "72% (inactive)"}
{"smiles": "Cc1ccc(-c2nc3cc(NC(=O)c4cc5ccccc5o4)ccc3o2)cc1Cl", "survival": "139% (inactive)"}
{"smiles": "O=C(NCCc1csc(-c2ccc(Cl)cc2)n1)c1cccs1", "survival": "89% (inactive)"}
{"smiles": "COc1ccc(N2CCN(CCCNC(=O)c3ccc4nc(Cc5ccccc5)oc4c3)CC2)cc1", "survival": "93% (inactive)"}
{"smiles": "CC(=O)Nc1ccc(S(=O)(=O)NCc2ccc(C(=O)NCc3ccc(Cl)cc3)cc2)cc1", "survival": "68% (inactive)"}
{"smiles": "CCOc1ccc2nc(N3CCCC(C(=O)Nc4ccc(OC)cc4)C3)sc2c1", "note": "(configuration not stated)", "survival": "60% (inactive)"}
{"smiles": "O=C1C(=Cc2ccc3c(c2)OCO3)C(=O)c2ccccc21", "survival": "64% (inactive)"}
{"smiles": "CCCCN(CC)CCNC(=O)Cn1cc2c(n1)-c1c(oc(C(=O)N3CCCC3)c1C)CC2", "survival": "85% (inactive)"}
{"smiles": "CC1CCN(S(=O)(=O)c2ccc3c(c2)oc(=O)n3CC(=O)N2CCCCC2)CC1", "survival": "66% (inactive)"}
{"smiles": "Cc1ccc(NC(=O)CCn2c(=O)c3cccn3c3ccccc32)cc1C", "survival": "46% (active)"}
{"smiles": "Cc1ccc(C)c(CN2CCCN(Cc3ccc(F)cc3)S2(=O)=O)c1", "survival": "-5% (active)"}
{"smiles": "COc1ccc(N(C(=O)c2ccc(C)cc2)S(=O)(=O)c2ccc(Cl)cc2)cc1", "survival": "76% (inactive)"}
{"smiles": "COc1ccc(NC(=O)C2CCC(CNS(=O)(=O)c3ccc(Br)s3)CC2)c(OC)c1", "note": "(configuration not stated)", "survival": "74% (inactive)"}
{"smiles": "Cc1ccc2c(=O)c(C(=O)c3cccc(Cl)c3)cn(CC(=O)Nc3ccc4c(c3)OCCO4)c2n1", "survival": "80% (inactive)"}
{"smiles": "COc1ccc(NC(=O)CSc2nc(-c3ccco3)cc(C(F)(F)F)n2)cc1Cl", "survival": "38% (active)"}
{"smiles": "CN1C(=O)Cc2cc(S(=O)(=O)NCCc3ccccc3)ccc21", "survival": "123% (inactive)"}
{"smiles": "CCOc1ccc(C(C(=O)NC2CCCC2)N(Cc2ccco2)C(=O)Cn2nnc3ccccc32)cc1OC", "note": "(configuration not stated)", "survival": "110% (inactive)"}
{"smiles": "COc1ccc(-c2nc(SCC(=O)N3CCN(c4ccc(F)cc4)CC3)n[nH]2)cc1", "survival": "88% (inactive)"}
{"smiles": "O=C(CCNS(=O)(=O)c1ccc(Br)s1)Nc1ccc(Br)cc1", "survival": "40% (active)"}
{"smiles": "CCc1ccc(NC(=O)Cc2csc(COc3cccc(C)c3)n2)cc1", "survival": "88% (inactive)"}
{"smiles": "Cc1c(NC(=O)Nc2ccc(Cl)c(C(F)(F)F)c2)c(=O)n(-c2ccccc2)n1C", "survival": "124% (inactive)"}
{"smiles": "COc1ccc(NC(=O)C2=C(C)C(=O)OC23CCN(C(C)C)CC3)cc1Cl", "survival": "83% (inactive)"}
{"smiles": "CCCN(C(=O)c1cc2c(=O)oc3ccc(C)cc3c2s1)c1ccc(OCC)cc1", "survival": "48% (inactive)"}
{"smiles": "Cc1ccc(CCNC(=O)c2cc3cc4cc(C)ccc4nc3s2)cc1", "survival": "46% (active)"}
{"smiles": "Cc1ccc(SCC(=O)Nc2ccc3oc(-c4ccc(F)cc4)nc3c2)cc1", "survival": "80% (inactive)"}
{"smiles": "CCN1CCC(N(Cc2ccc(F)cc2)C(=O)Nc2cc(Cl)ccc2C(=O)OC)CC1", "survival": "85% (inactive)"}
{"smiles": "Cc1ccc(CSCCNC(=O)C2CCN(S(=O)(=O)Cc3ccccc3)CC2)cc1", "survival": "99% (inactive)"}
{"smiles": "Cc1cc(N2CCC(C)CC2)nc2ccc(NC(=O)/C=C/c3cccc(Cl)c3)cc12", "survival": "53% (active)"}
{"smiles": "CCOc1ccc(NC(=O)CC2C(=O)N(c3ccccc3)C(=O)N2CCc2ccc(OC)cc2)cc1", "note": "(configuration not stated)", "survival": "59% (inactive)"}
{"smiles": "Clc1ccccc1Nc1ncnc2c1nc1n2CCCCC1", "survival": "8% (active)"}
{"smiles": "O=C(CN1CCC(n2nnc3ccccc32)CC1)N(C1CCCCC1)C1CCCCC1", "survival": "100% (inactive)"}
{"smiles": "Cc1ccccc1-c1nc(CNC(=O)Nc2ccccc2)c(C)o1", "survival": "89% (inactive)"}
{"smiles": "CN1C(=O)Cc2cc(S(=O)(=O)CCC(=O)Nc3ccc(OC(F)(F)F)cc3)ccc21", "survival": "71% (inactive)"}
{"smiles": "O=C(c1cccn1-c1nnc(N2CCCCC2)s1)N1CCN(c2ccccc2)CC1", "survival": "0% (active)"}
{"smiles": "Cc1ccc(Nc2nc(Nc3ccc(C)c(C)c3)nc(N3CCOCC3)n2)cc1C", "survival": "34% (active)"}
{"smiles": "CN(C(=O)c1cc2nc(-c3ccco3)cc(C(F)(F)F)n2n1)C12CC3CC(CC(C3)C1)C2", "survival": "110% (inactive)"}
{"smiles": "Cc1oc(-c2cccc(Cl)c2)nc1CN1CCC(C(=O)NCc2ccc(F)cc2)CC1", "survival": "124% (inactive)"}
